Results filed as inconclusive are left out. Activity calls are given as the source filed them.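 How the source made its calls, unless noted: active means GFP signal, as percent of the solvent control, above the screen mean plus 3 SD, about 149; inconclusive means no reading because the compound's own fluorescence upset strain identification; inactive means the rest.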
How the values were obtained:
[1] = yeast TOR pathway RPL19A-GFP modulators, primary screen, cell-based, S. cerevisiae, multiplex flow cytometry (AID 1862; in the data active means percent of DMSO control GFP below about 86%;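 further: lower values mimic rapamycin by blocking the RPL19A rise seen in DMSO cells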); conditions: S. cerevisiae RPL19A-GFP strain, flow cytometry fluorescence, 3 h; at 10 µM; stronger effect = lower value
[2] = modulators of MEP2-GFP levels in yeast, primary screen, S. cerevisiae, multiplex flow cytometry (AID 1867;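 active means GFP response, as percent of the DMSO control, above the screen-wide mean plus 3 SD, about 139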;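 further: median GFP channel fluorescence of barcode-gated MEP2-GFP cells measured by flow cytometry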); conditions: S. cerevisiae MEP2-GFP strain, 3 h, at 10 µM, stronger effect = higher value, 100% means same as DMSO wells
[3] = modulators of CIT2-GFP expression in yeast, primary screen, S. cerevisiae, GFP fusion, multiplex flow cytometry (AID 1870;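 active means percent response above a set limit, the screen-wide mean plus 3 SD, cut at about 130% in these data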;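 further: barcoded CIT2-GFP strain pooled with four other GFP strains with rapamycin as positive control; median GFP fluorescence per well over plate mean of DMSO wells so 100% = DMSO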); conditions: 3 h, at 10 µM, stronger effect = higher value
[4] = modulators of LAP4-GFP expression in yeast, primary screen, S. cerevisiae, multiplex flow cytometry (AID 1873); conditions: 3 h, at 10 µM, stronger effect = higher value
[5] = modulators of AGP1-GFP expression in yeast TOR pathway, primary screen, cell-based, multiplex flow cytometry, S. cerevisiae (AID 1887;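 active means GFP signal above the screen-wide mean plus 3 SD, that is over about 124.5% of the solvent control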;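 further: AGP1-GFP fusion strain of S. cerevisiae within a five-strain barcoded multiplex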); conditions: 3 h, at 10 µM, stronger effect = higher value
[6] = inhibitors of CD8+ T cell-vesicle binding, pilot screen, LFA-1/ICAM-1 modulator project, MLPCN validation set, flow cytometry (AID 2523;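 active means response below a set limit, under 55% cells CD8-positive and vesicle-bound, and CD8 cells' 90th-percentile brightness under 279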;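 on vesicle binding response: mean PE anti-B7-1 fluorescence of CD8+ cells relative to row control; 100% = QL9-loaded vesicles with DMSO vehicle in the same plate row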); conditions: 2C mouse CD8+ T cells, at 7 µM, stronger effect = lower value; double positive events: measured here: CD8+/vesicle+ event percentage
[7] = target: Integrin beta-1 (Homo sapiens) + Integrin alpha-4 (Homo sapiens) (UniProt P13612+P05556); assay: inhibition of HUTS-21 binding to VLA-4, pilot screen, VLA-4 allosteric modulator project, U937 cells, HUTS-21 mAb, flow cytometry, validation set (AID 2674;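 active means inhibition above 50%, about 3 SD of the validation set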;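 further: antibody binding induced by the VLA-4 ligand LDV present at three times its Kd; 0% = LDV ligand with antibody and no compound and 100% = antibody without LDV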); conditions: HUTS-21 LIBS mAb binding, at 6.7 µM, stronger effect = higher value, binding induced by LDV ligand
[8] = superoxide lowering in aged yeast cells, pilot screen, validation compound set (AID 2706;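 active means superoxide response below 65% of plate, a cut near 3 SD across the whole screen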;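 further: yeast exposed to compound for one week at 30 degrees C before staining; 100% = mean of all compound wells on the same plate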); conditions: S. cerevisiae aging, superoxide DHE fluorescence; at 10 µM; stronger effect = lower value
[9] = target: Beta-adrenergic receptor kinase 1 (Homo sapiens) (UniProt P25098); assay: GRK2 binders displacing RNA aptamer, biochemical, validation, human GRK2, bead flow cytometry (AID 488806;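 active means aptamer binding inhibition above 30%, about 3 SD of noise from non-fluorescent compounds; inactive means inhibition at or below 30%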); conditions: bead-bound GRK2, FAM-aptamer displacement, at 10 µM, stronger effect = higher value
[10] = target: Beta-2 adrenergic receptor (Homo sapiens) (UniProt P07550); assay: beta2AR agonists driving receptor internalization, pilot screen, cell-based, FAP fluorogen, flow cytometry, validation set (AID 504459;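 active means percent response above 42, roughly 3 SD of non-fluorescent test compounds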;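 further: agonist-driven loss of surface beta2AR via internalization measured by FAP dye flow cytometry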); conditions: Am2.2-beta2AR cells, FAP surface receptor flow cytometry; at 10 µM; stronger effect = higher value
[11] = target: AP-2 complex subunit beta (Homo sapiens) (UniProt P63010); assay: inhibitors of arrestin peptide binding to AP2, pilot screen, biochemical, validation set, GST-AP2 beads, flow cytometry (AID 504541;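 active means inhibition above 54%, about 3 SD of non-fluorescent compounds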;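 further: AP2 carries R879A mutation and is captured from E. coli lysate; bead-bound FITC arrestin peptide fluorescence measuring arrestin peptide binding to AP2; 0% = DMSO wells and 100% = excess unlabeled arrestin peptide control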); conditions: FITC arrestin peptide, at 10 µM, stronger effect = higher value, AP2 beta2 appendage fragment, R879A mutant
[12] = yeast V-ATPase proton transport modulators, S. cerevisiae, pHLuorin, HTS validation (AID 504600; in the data active means response above about 15%;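 further: plate controls were DMSO for no effect and reference compound for full effect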); conditions: S. cerevisiae pHLuorin cytosolic pH, at 10 µM, stronger effect = higher value
[13] = system: anti-desmoglein-3 scFv antibody binding to human DSG3; assay: inhibitors of anti-DSG3 scFv binding to DSG3, pilot screen, biochemical, validation compound set, bead-based, flow cytometry (AID 588368;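 active means binding below the plate cutoff, the plate median minus 3 SD, with a reading above zero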;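 further: signal is the median channel fluorescence of bead-bound GFP antibody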); conditions: Protein G beads, DSG3-Fc, scFv-GFP binding, at 10 µM, stronger effect = lower value
[14] = inhibitors of fungal efflux pumps CDR1, CDR2, MDR1, pilot screen, validation compound set, multiplex, phenotypic (AID 588506;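 active means efflux inhibition above 0.42, the validation set average plus 4 SD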;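 further: Nile Red retained in cells so higher fluorescence means more efflux inhibition; 0 = negative control wells and 1 = enniatin B 25 µM full block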); conditions: S. cerevisiae pump-expressing triplex, Nile Red efflux flow cytometry; at 10 µM; stronger effect = higher value; the pumps come from Candida albicans
[15] = target: ATP-binding cassette sub-family B member 6 (Homo sapiens) (UniProt Q9NP58); assay: ABCB6 transporter inhibitors, pilot screen, K562-ABCB6 cells, flow cytometry, validation set (AID 588550;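 active means inhibition above the screen-wide mean plus 3 SD, about 51%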;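 further: 0% = DMSO wells and 100% = benzethonium chloride 70 µM positive control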); conditions: K562-ABCB6 porphyrin accumulation, 1 h, at 10 µM, stronger effect = higher value
[16] = promoters of myeloid differentiation in arrested cells, primary screen, cell-based, GFP/MAC1 double positive, flow cytometry, validation set (AID 588685;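 active means differentiation response of at least 50%, scaled between solvent and reference control, from cells with both markers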;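 further: compound exposure lasts four days before antibody staining and flow analysis; 0% = DMSO wells and 100% = 5 µM fulvestrant positive control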); conditions: ER-HoxA9 marrow cells, stronger effect = higher value, normalized: vehicle 0, fulvestrant 100

Beta-adrenergic receptor kinase 1 (Homo sapiens), sequence (P25098 whole entry, looked up): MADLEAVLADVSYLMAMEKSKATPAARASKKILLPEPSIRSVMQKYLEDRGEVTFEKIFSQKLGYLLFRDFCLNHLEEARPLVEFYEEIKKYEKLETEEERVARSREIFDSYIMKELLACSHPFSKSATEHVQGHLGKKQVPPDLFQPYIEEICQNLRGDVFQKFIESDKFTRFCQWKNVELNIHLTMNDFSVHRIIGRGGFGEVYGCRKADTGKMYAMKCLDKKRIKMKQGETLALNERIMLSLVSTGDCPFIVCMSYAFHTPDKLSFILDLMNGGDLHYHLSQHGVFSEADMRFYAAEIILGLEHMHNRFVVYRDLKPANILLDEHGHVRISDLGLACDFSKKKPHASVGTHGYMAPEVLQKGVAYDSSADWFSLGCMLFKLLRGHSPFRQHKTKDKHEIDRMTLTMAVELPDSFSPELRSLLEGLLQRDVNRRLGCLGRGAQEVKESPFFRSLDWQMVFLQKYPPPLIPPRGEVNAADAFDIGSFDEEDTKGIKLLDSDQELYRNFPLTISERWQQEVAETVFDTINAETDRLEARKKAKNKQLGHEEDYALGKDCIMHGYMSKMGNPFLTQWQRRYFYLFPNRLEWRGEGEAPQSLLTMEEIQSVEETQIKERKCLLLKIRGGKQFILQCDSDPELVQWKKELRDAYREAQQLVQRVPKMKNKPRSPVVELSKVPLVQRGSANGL
Integrin beta-1 (Homo sapiens) + Integrin alpha-4 (Homo sapiens), sequence (P05556 whole entry, looked up): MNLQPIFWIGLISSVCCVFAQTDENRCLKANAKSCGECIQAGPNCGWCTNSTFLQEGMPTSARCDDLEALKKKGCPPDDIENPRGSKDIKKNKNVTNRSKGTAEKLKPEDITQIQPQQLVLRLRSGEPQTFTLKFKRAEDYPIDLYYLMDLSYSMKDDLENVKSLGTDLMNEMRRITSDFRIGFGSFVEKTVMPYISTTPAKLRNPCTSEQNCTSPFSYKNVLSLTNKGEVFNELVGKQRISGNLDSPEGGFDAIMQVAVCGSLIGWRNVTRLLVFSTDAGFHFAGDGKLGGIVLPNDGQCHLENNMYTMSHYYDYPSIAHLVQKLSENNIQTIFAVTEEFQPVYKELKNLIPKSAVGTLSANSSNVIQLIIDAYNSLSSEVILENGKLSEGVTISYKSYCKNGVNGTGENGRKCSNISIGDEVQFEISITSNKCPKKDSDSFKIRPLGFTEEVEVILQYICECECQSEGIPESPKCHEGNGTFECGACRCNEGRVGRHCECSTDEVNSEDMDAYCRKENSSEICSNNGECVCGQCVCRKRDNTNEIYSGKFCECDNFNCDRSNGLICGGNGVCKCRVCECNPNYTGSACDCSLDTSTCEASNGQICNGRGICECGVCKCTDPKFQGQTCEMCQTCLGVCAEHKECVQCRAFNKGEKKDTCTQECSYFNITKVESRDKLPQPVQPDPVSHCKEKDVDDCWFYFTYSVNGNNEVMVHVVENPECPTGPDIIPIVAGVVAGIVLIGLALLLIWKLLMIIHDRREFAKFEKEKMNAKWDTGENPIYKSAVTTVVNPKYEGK
Integrin beta-1 (Homo sapiens) + Integrin alpha-4 (Homo sapiens), sequence (P13612 whole entry, looked up): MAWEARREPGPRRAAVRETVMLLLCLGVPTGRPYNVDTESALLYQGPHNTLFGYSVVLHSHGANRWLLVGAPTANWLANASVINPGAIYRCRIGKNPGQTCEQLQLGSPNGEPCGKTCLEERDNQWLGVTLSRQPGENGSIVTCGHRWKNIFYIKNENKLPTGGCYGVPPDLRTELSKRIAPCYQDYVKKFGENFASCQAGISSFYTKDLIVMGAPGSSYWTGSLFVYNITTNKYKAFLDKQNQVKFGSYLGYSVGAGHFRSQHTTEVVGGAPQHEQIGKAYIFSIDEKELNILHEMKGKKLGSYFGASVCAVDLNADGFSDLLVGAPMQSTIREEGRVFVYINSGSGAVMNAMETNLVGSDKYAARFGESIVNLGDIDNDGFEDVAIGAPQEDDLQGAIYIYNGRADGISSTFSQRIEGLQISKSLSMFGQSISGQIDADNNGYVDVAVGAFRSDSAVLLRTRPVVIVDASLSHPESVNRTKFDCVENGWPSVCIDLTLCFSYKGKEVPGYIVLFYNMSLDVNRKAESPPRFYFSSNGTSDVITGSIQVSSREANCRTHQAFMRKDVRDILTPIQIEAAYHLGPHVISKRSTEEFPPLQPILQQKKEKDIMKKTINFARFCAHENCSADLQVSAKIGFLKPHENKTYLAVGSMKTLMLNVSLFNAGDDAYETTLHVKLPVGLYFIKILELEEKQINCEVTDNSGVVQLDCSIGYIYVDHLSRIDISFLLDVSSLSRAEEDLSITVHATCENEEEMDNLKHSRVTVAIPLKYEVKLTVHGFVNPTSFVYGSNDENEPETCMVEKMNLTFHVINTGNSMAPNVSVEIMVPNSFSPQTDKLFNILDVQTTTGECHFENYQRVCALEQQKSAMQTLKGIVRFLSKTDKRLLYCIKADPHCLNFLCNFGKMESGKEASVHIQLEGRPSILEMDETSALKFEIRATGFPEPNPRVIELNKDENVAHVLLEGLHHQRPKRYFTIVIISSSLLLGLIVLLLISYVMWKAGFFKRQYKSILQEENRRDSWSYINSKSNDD
Beta-2 adrenergic receptor (Homo sapiens), sequence (P07550 whole entry, looked up): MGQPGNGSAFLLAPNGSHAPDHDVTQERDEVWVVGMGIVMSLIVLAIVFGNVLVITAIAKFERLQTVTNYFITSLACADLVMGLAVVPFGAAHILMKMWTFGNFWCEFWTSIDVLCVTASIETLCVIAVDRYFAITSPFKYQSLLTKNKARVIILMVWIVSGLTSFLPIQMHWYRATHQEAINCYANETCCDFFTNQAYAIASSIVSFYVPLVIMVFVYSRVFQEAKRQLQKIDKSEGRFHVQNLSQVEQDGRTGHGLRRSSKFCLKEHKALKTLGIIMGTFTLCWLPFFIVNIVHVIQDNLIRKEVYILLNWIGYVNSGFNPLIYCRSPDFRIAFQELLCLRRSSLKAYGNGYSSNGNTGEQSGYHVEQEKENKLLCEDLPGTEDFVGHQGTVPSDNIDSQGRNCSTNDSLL
ATP-binding cassette sub-family B member 6 (Homo sapiens), sequence (Q9NP58 whole entry, looked up): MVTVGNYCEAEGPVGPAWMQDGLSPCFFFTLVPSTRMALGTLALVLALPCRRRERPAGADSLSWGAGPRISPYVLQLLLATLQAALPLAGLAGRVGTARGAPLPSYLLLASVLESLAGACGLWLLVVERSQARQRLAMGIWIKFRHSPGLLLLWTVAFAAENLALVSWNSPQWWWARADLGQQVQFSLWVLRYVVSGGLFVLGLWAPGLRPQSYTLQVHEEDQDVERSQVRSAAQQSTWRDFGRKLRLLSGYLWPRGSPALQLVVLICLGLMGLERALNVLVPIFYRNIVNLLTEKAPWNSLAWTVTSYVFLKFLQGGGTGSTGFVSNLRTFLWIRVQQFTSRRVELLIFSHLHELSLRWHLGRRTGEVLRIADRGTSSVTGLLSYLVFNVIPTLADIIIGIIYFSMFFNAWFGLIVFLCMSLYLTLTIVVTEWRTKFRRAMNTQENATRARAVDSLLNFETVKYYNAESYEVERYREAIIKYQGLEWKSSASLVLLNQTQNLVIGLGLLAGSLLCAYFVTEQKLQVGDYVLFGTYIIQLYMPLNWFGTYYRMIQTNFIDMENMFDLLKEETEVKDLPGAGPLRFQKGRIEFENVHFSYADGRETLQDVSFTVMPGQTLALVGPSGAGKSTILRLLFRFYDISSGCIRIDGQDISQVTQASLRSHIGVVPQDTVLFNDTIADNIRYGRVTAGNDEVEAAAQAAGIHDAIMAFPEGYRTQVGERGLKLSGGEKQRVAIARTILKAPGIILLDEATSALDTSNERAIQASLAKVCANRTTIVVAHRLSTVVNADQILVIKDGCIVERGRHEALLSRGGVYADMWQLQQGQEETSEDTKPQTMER
AP-2 complex subunit beta (Homo sapiens), sequence (P63010 whole entry, looked up, the tested form may be a part, one chain of several): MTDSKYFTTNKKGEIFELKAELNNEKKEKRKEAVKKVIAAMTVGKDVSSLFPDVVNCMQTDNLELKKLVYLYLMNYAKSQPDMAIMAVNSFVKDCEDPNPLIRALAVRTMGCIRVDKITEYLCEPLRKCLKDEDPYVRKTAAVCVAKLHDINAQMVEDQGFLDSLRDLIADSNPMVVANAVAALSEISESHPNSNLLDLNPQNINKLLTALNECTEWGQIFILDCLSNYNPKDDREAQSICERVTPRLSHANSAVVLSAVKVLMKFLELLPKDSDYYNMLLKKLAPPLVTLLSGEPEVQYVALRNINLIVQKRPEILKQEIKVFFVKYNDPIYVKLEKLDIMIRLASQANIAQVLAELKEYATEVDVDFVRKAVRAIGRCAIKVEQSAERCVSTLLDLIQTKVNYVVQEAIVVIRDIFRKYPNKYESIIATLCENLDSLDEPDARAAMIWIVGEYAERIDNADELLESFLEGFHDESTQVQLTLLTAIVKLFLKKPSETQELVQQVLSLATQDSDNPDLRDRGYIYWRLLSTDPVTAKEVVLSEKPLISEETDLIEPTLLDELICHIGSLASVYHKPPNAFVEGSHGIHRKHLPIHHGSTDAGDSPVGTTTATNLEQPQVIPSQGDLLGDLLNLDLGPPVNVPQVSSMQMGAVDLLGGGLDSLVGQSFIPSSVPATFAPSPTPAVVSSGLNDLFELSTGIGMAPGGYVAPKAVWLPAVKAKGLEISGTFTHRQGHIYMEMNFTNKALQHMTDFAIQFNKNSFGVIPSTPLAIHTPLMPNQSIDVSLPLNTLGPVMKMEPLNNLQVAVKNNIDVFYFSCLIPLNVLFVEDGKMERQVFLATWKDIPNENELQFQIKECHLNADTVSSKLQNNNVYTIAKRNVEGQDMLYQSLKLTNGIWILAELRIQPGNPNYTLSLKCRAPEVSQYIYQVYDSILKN

Compound	percent of DMSO control GFP [1]	GFP response vs DMSO [2]	percent response of DMSO control [3]	GFP response vs DMSO [4]	GFP response, % of DMSO [5]	double positive events [6]	vesicle binding response [6]	inhibition [7]	superoxide response (% of plate) [8]	aptamer binding inhibition [9]	response [10]	inhibition [11]	response [12]	binding (% of control) [13]	efflux inhibition (fraction of control) [14]	inhibition [15]	differentiation response [16]
C#CCOc1ccc2c(C)cc(=O)oc2c1	105% (inactive)	93% (inactive)	107% (inactive)	77.6% (inactive)	98.9% (inactive)	60.4%	603% (inactive)	3.7% (inactive)	98% (inactive)	4% (inactive)	-1.57% (inactive)	-7.76% (inactive)	-0.49% (inactive)	99.7% (inactive)	0.36 (inactive)	0% (inactive)	16.9% (inactive)
CC(C)(C)C(=O)Nc1cccc(OC(F)(F)C(F)Cl)c1 (stereo not drawn)	105% (inactive)	106% (inactive)	105% (inactive)	107% (inactive)	113% (inactive)	66.2%	212% (inactive)	25.3% (inactive)	105% (inactive)	4% (inactive)	-32.2% (inactive)	8.53% (inactive)	18.4% (active)	99.5% (inactive)	-0.04 (inactive)	5% (inactive)	11.8% (inactive)
CC(=O)O[C@H]1C[C@@]2(C)[C@@H](C[C@@H](O)[C@H]3[C@@]4(C)CC[C@@H](O)[C@@H](C)C4CC[C@@]32C)/C1=C(\CCC=C(C)C)C(=O)O (stereo partly drawn)	102% (inactive)	107% (inactive)	104% (inactive)	106% (inactive)	115% (inactive)	63.4%	177% (inactive)	11.7% (inactive)	116% (inactive)	-1% (inactive)	-16.8% (inactive)	-14.5% (inactive)	-3.26% (inactive)	100% (inactive)	0.17 (inactive)	3% (inactive)	-9.91% (inactive)
COc1cc(C(=O)CCN2CCC(c3ccccc3)C2)cc(OC)c1OC (stereo not drawn)	108% (inactive)	97.7% (inactive)	110% (inactive)	95.9% (inactive)	105% (inactive)	57.9%	131% (inactive)	1.59% (inactive)	117% (inactive)	2% (inactive)	2% (inactive)	4.79% (inactive)	-0.17% (inactive)	100% (inactive)	0.1 (inactive)	0% (inactive)	-10.4% (inactive)
O=C(/C=C/c1ccc(F)cc1)N1CC[C@@]2(O)CCCC[C@H]2C1	96.7% (inactive)	112% (inactive)	89.1% (inactive)	125% (inactive)	96.5% (inactive)	61.1%	198% (inactive)	-4.52% (inactive)	98.4% (inactive)	3% (inactive)	15.3% (inactive)	-5.97% (inactive)	10.1% (inactive)	98% (inactive)	-0.13 (inactive)	7% (inactive)	-13.6% (inactive)
Cc1ccccc1NC(=O)C1(C)Cc2ccccc2C(=O)O1 (stereo not drawn)	100% (inactive)	103% (inactive)	92.9% (inactive)	131% (inactive)	101% (inactive)	61.4%	161% (inactive)	10.5% (inactive)	96.3% (inactive)	1% (inactive)	-11% (inactive)	29.5% (inactive)	-1.4% (inactive)	101% (inactive)	-0.28 (inactive)	-4% (inactive)	18.4% (inactive)
Cc1nc2cc3ccccc3cc2c(=O)[nH]1	102% (inactive)	106% (inactive)	101% (inactive)	104% (inactive)	96.6% (inactive)	60.4%	160% (inactive)	-26.1% (inactive)	104% (inactive)	6% (inactive)	9.81% (inactive)	-19.1% (inactive)	1.08% (inactive)	98% (inactive)	0.07 (inactive)	-9% (inactive)	-2.64% (inactive)
CCN1CCN(C(=S)c2ccc(OC)cc2)CC1	101% (inactive)	99.6% (inactive)	109% (inactive)	76% (inactive)	92.6% (inactive)	62.5%	183% (inactive)	-4.52% (inactive)	106% (inactive)	2% (inactive)	11.6% (inactive)	-10.4% (inactive)	19.2% (active)	101% (inactive)	-0.21 (inactive)	9% (inactive)	-20% (inactive)
N#Cc1cc2c([nH]c1=O)CCCC2	103% (inactive)	98.3% (inactive)	108% (inactive)	90.7% (inactive)	108% (inactive)	63.2%	184% (inactive)	16.1% (inactive)	89.5% (inactive)	0% (inactive)	-10.3% (inactive)	-13.1% (inactive)	12.5% (inactive)	97.7% (inactive)	-0.04 (inactive)	-2% (inactive)	-5.62% (inactive)
Cc1ccc(Cl)c(Nc2ccccc2C(=O)O)c1Cl	98.9% (inactive)	103% (inactive)	94.4% (inactive)	114% (inactive)	98% (inactive)	60.7%	123% (inactive)	2.29% (inactive)	95.2% (inactive)	2% (inactive)	-14.2% (inactive)	1.34% (inactive)	11.1% (inactive)	103% (inactive)	-0.13 (inactive)	2% (inactive)	-4.99% (inactive)
COc1ccc(/C=C(/C#N)c2cccnc2)cc1OC	101% (inactive)	104% (inactive)	94.9% (inactive)	99.4% (inactive)	99.1% (inactive)	54.1%	6.8% (active)	-13.2% (inactive)	98.6% (inactive)	3% (inactive)	-1.52% (inactive)	23.7% (inactive)	0.34% (inactive)	105% (inactive)	0.42 (inactive)	2% (inactive)	17.1% (inactive)
COc1ccc(CCN=CC2=C(O)CC(C)(C)CC2=O)cc1	109% (inactive)	106% (inactive)	106% (inactive)	91.4% (inactive)	102% (inactive)	62.4%	6690% (inactive)	-2.53% (inactive)	91.4% (inactive)	-2% (inactive)	-5.19% (inactive)	-11.8% (inactive)	2.74% (inactive)	101% (inactive)	0.02 (inactive)	3% (inactive)	1.22% (inactive)
CC(=O)CCCCn1c(=O)c2c(ncn2C)n(C)c1=O	103% (inactive)	96.2% (inactive)	106% (inactive)	82.2% (inactive)	97.5% (inactive)	57.8%	162% (inactive)	12% (inactive)	102% (inactive)	2% (inactive)	-1.49% (inactive)	4.72% (inactive)	0.63% (inactive)	95.5% (inactive)	0.49 (active)	-3% (inactive)	20.8% (inactive)
O=C(Cc1ccccc1[N+](=O)[O-])NCc1ccncc1	101% (inactive)	101% (inactive)	101% (inactive)	97.4% (inactive)	97.4% (inactive)	63.2%	243% (inactive)	6.4% (inactive)	97.3% (inactive)	7% (inactive)	-1.07% (inactive)	-3.75% (inactive)	-1.46% (inactive)	98.2% (inactive)	-0.03 (inactive)	2% (inactive)	-15.2% (inactive)
COc1cc(C(=O)NCCc2c[nH]c3ccccc23)ccc1OCc1c(C)noc1C	96.7% (inactive)	106% (inactive)	98.6% (inactive)	120% (inactive)	93.5% (inactive)	56%	295% (inactive)	-15.4% (inactive)	110% (inactive)	0% (inactive)	6.37% (inactive)	-0.24% (inactive)	1.87% (inactive)	107% (inactive)	-0.03 (inactive)	3% (inactive)	10.4% (inactive)
O=C(O)c1cc2cc(F)ccc2[nH]1	101% (inactive)	101% (inactive)	105% (inactive)	98.6% (inactive)	102% (inactive)	64.7%	894% (inactive)	-15% (inactive)	113% (inactive)	3% (inactive)	0.15% (inactive)	8.62% (inactive)	1.32% (inactive)	97.2% (inactive)	-0.14 (inactive)	14% (inactive)	-1.71% (inactive)
O=C1CCc2cc(OCCCCc3nnnn3C3CCCCC3)ccc2N1	92.4% (inactive)	136% (inactive)	101% (inactive)	85.3% (inactive)	92.2% (inactive)	67%	194% (inactive)	-5.18% (inactive)	102% (inactive)	6% (inactive)	-6.49% (inactive)	-4.26% (inactive)	-1.32% (inactive)	96.9% (inactive)	-0.09 (inactive)	11% (inactive)	8.19% (inactive)
CN1C(=O)NC(c2ccc(O)cc2)C2=C1CN(c1cccc3ccccc13)C2=O (stereo not drawn)	102% (inactive)	107% (inactive)	106% (inactive)	94% (inactive)	100% (inactive)	64%	229% (inactive)	-1.49% (inactive)	94.5% (inactive)	0% (inactive)	-19.6% (inactive)	3.73% (inactive)	-0.13% (inactive)	99.8% (inactive)	-0.23 (inactive)	-6% (inactive)	7.09% (inactive)
O=C(Nc1ccc(F)c([N+](=O)[O-])c1)c1ccc2c(c1)OCCO2	106% (inactive)	103% (inactive)	104% (inactive)	108% (inactive)	100% (inactive)	63%	5830% (inactive)	-1.49% (inactive)	94% (inactive)	2% (inactive)	1.51% (inactive)	-13.5% (inactive)	3.69% (inactive)	92.4% (inactive)	-0.01 (inactive)	15% (inactive)	5.13% (inactive)

From PubChem BioAssay
